This note sets out measurements from PubChem BioAssay (NCATS).

Values without a mark were called inactive. Records with an inconclusive call do not appear. Calls of active or inactive are those of the source. Calls come from the whole dose curve; as a rule, active = well fitted curve in the direction sought with a large enough effect; inconclusive = small, poorly fitted or top-dose-only effect, or another doubt; inactive = no such curve, though single readings can be large; an effect the other way counts as inactive or inconclusive.

The nature of experiment [1]: qHTS to identify inhibitors of the type 1 interferon - major histocompatibility complex class I in skeletal muscle: primary screen against the NCATS LOPAC collection (AID 1347405).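 Note: lytic HiBiT luminescence reporting HLA-B protein level.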 Note: potency is the fitted concentration of half-maximal effect. In a few lines: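 Cells: C25cl48 human myoblasts, HiBiT-tagged HLA-B*08:01, stimulated with IFN-beta 4.0 ng/ml. Compounds are titrated 1:4.3 over 7 points from 46 uM final and incubated 24 hrs; endogenous MHC class I is quantified by HiBiT lytic luminescence.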
In general terms: qHTS replaces the single test concentration by a dilution series.

A short description of experiment [2]: qHTS for inhibitors of adenylyl cyclases using a fission yeast platform: a pilot screen against the NCATS LOPAC library (AID 1347410).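 Note: plate controls were DMSO vehicle for no effect and DPI positive control for full effect.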 The gist of the method:
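GFP from fbp1-GFP reporter, read by Acumen laser cytometry, indicates AC inhibition in fission yeast expressing AC9, GNAS and PDE4D2. Cells grown 18 h in the dark at 30C with compounds, final up to 57 uM.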

In experiment [3] the target is Single-stranded DNA cytosine deaminase (Homo sapiens) (UniProt Q9GZX7). The experiment can be described thus: Validation qHTS assay for inhibitors of Activation Induced Cytidine Deaminase (AID): AID signal (AID 1347429). Note: % is set by controls: 0 for no effect and ±100 for the full control effect. In a few lines:
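In this coupled qHTS, AID deaminates a FRET-labelled ssDNA substrate in the presence of UDG over 4 hr at room temperature. Compounds span up to 114 uM final.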

A short description of experiment [4]: Primary qHTS for inhibitors of La Crosse Virus (LACV) - induced cell death in SH-SY5Y cells (AID 1508616).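 Note: top concentration of the series differs between compounds; 0% = infected DMSO wells and 100% = uninfected DMSO wells; higher means more rescue of cells from virus-induced death.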 The gist of the method:
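Readout was luminescence from ATPLite 1step added after a 6-day LACV infection (0.01 MOI) of SH-SY5Y cells that had received pin-transferred compound 24 hr after seeding.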

The nature of experiment [5]: Validation qHTS assay for inhibitors of Activation Induced Cytidine Deaminase (AID): UDG Counterscreen signal (AID 1347427). Note: 0% is about no effect. The gist of the method: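 Counterscreen read of UDG activity (2 U/mL, 4/3x) in the FRET deamination format with AID (1 uM, 4/3x), DJC20/DJC23 substrates (250 nM, 4x), 4 h at room temperature. NaOH stop, fluorescence at 560 ex/665 em.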
Experiment [6] can be described thus: Primary qHTS for small molecule stabilizers of the endoplasmic reticulum resident proteome: Secreted ER Calcium Modulated Protein (SERCaMP) assay (AID 1508630). Note: % is set by controls: 0 for no effect and ±100 for the full control effect. In a few lines: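 GLuc-SERCaMP-expressing SH-SY5Y cells, pretreated 16 h with compound, are challenged with thapsigargin to empty ER calcium stores; after 4 h, coelenterazine is added directly to the medium and luminescence is imaged.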

A further experiment has as its target Papain (Carica papaya) (UniProt P00784). The experiment can be described thus: Primary qHTS assay for inhibitors of the protease papain (AID 1645873).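 Note: papain turnover of Z-FR-AMC read as the AMC fluorescence gain over 10 min.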 Note: potency is the fitted concentration of half-maximal effect.
Experiment [7] addresses Calcium and integrin-binding protein 1 (Homo sapiens) (UniProt Q99828). In words: Validation qHTS for Identification of Calcium Integrin Binding protein 1 (CIB1) Competitor (AID 1508618). Note: % is set by controls: 0 for no effect and ±100 for the full control effect. In a few lines: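 In this qHTS validation, the LOPAC set (up to 114 uM) was tested for blocking CIB1 binding to a fluorescein-tagged alphaIIb peptide, with FP detection at 480/540 nm.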

Experiment [8] shares this target. In words: Primary qHTS for Identification of Calcium Integrin Binding Protein 1 (CIB1) Competitor (AID 1508620).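 Note: GST tagged CIB1 binding a fluorescein labelled alphaIIb integrin peptide tracer; top concentration of the series differs between compounds; % is set by controls: 0 for no effect and ±100 for the full control effect.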 The gist of the method: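 Fluorescence polarization competition: CIB1-GST (1 uM final) preincubated with compound 15 min at room temperature, then FITC-labeled alphaIIb peptide (100 nM final) added for another 15 min. Polarization read at Ex 480/Em 540.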

Experiment [9] can be described thus: Primary qHTS for inhibitors of nuclear receptor binding SET domain protein 2 (NSD2) in an isogenic RCH-ACV NSD2 p.E1099K mutant (9B) (AID 1645876). Note: potency is the fitted concentration of half-maximal effect; nearly all actives have a fitted effect of over 70% in size.
A short description of experiment [10]: Counterscreen qHTS for small molecule stabilizers of the endoplasmic reticulum resident proteome: GLuc-NoTag assay (AID 1508627).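 Note: SH-SY5Y cells given compound then 100 nM thapsigargin to empty ER calcium; series mostly up to about 76 µM; 0% = thapsigargin alone and -100% = DMSO vehicle control.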 The gist of the method:
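SH-SY5Y cells stably expressing constitutively secreted GLuc (no SERCaMP tag) were pre-incubated 5 h, treated with compound for 19 h, then 100 nM thapsigargin for 4 h at 37C; medium GLuc read by coelenterazine luminescence.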

Experiment [11] is described as follows: Confirmatory qHTS for small molecule stabilizers of the endoplasmic reticulum resident proteome: Secreted ER Calcium Modulated Protein (SERCaMP) assay (AID 1508628).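 Note: SH-SY5Y cells given compound 16 h then thapsigargin 100 nM for 4 h; series mostly up to about 76 µM; % is set by controls: 0 for no effect and ±100 for the full control effect; nearly all actives have a fitted effect of over 40% in size.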 The gist of the method: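 We seeded SH-SY5Y-GLuc-SERCaMP cells, added compounds (three concentrations in the primary run, eleven up to 76.6 uM in confirmation), incubated 16 h, depleted ER calcium with thapsigargin, and read luciferase 4 h later.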

Experiment [12] in a line: Cell Viability qHTS for small molecule stabilizers of the endoplasmic reticulum resident proteome (AID 1508629). To be noted: cell viability counter-screen, 100 nM thapsigargin for final 4 h.

Sequence of Papain (Carica papaya) (P00784 whole entry, looked up): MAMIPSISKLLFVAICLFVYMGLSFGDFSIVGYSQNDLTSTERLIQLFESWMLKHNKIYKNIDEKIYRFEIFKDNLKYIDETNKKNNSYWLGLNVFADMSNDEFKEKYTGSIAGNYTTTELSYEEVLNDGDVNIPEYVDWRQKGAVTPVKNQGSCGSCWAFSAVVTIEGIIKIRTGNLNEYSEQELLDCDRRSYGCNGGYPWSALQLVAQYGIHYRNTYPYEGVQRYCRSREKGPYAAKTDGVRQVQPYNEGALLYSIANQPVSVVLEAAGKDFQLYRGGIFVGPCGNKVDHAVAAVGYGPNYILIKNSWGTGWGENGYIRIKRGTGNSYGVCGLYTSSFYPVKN
Sequence of Calcium and integrin-binding protein 1 (Homo sapiens) (Q99828 whole entry, looked up): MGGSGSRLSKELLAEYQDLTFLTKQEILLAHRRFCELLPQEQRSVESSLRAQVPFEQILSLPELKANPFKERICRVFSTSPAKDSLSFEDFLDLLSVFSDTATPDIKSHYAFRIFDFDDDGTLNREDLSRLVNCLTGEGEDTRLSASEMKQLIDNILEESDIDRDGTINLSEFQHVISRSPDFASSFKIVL
Sequence of Single-stranded DNA cytosine deaminase (Homo sapiens) (Q9GZX7 whole entry, looked up): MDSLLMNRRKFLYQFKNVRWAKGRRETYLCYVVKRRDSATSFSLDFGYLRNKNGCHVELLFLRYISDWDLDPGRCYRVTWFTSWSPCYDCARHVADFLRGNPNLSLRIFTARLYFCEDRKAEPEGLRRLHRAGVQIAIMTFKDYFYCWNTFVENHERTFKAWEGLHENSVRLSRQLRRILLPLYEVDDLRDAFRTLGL

Consider `NS(=O)(=O)c1cccc2c1c([N+](=O)[O-])cc1nc(O)c(O)nc12`, for which the Potency result in [1], in experiment [3] and in experiment [4] was “inactive” each time. The outcome in [2] was inactive.
In the case of `CCCCCCCCCCC/C=C\C(C)(C)/C=C\CCCC(=O)O`, the Potency result (in experiment [1]; in [5]; in [4]; in [6]; in the experiment with Papain (Carica papaya)) was “inactive” in each case. Also, in experiment [2], the molecule was classed as inactive.
As for `N#CC(C#N)=C(N)/C(C#N)=C/c1ccc(O)cc1`, the Potency result in experiment [1], in experiment [3], in [4], in [7] and in experiment [6] was “inactive” throughout. The outcome in experiment [2] was inactive.
Consider `CC(C)C[C@H](NC(=O)[C@H](O)[C@H](N)Cc1ccccc1)C(=O)O`, for which, in [2], the call was inactive. Besides, the Potency entry (in experiment [5]; in experiment [3]; in experiment [4]; in [7]; in experiment [6]; with Papain (Carica papaya)) was “inactive” in each case.
Consider `CNC(=O)c1cc2c(cn1)[nH]c1ccccc12`, for which the Potency result in experiment [1], in [3], in experiment [7] and in experiment [6] was “inactive” throughout. The molecule was classed as inactive in [2]. Further, the Potency with Papain (Carica papaya) was 25.1 µM (active).
Consider `Nc1ncnc2c1c(-c1ccc(Oc3ccccc3)cc1)cn2C1CCCC1`, for which the outcome in [2] and in [8] was inactive. For the same molecule, the Potency result (in experiment [5]; in [3]; in [4]; in experiment [7]; in experiment [6]; with Papain (Carica papaya)) was “inactive” each time. Further, in experiment [9], the Potency is 1.64 µM (active).
Consider `C[N+](C)(C)CC=O`, for which the Potency entry (in experiment [1]; in [3]; in experiment [4]; in experiment [7]; in experiment [6]; with Papain (Carica papaya)) was “inactive” throughout. Moreover, in experiment [2], the outcome was inactive.
For `CCCCCCCCCCCCCCC[C@H](O)[C@H](N)CO`, the molecule was called inactive in [2]. Further, the Potency entry in [5], in experiment [3], in experiment [4], in [7], in [10] and in experiment [11] was “inactive” in each case. Further, the Potency entry in the experiment with Papain (Carica papaya) was “inactive”. Also, the max response in experiment [12] is -0.696%.
Turning to `Cn1c(=O)c2c(nc(/C=C/c3cccc(Cl)c3)n2C)n(C)c1=O`, the Potency result in experiment [1], in experiment [3], in [4] and in experiment [7] was “inactive” each time. In addition, the result in [2] was inactive. In the experiment with Papain (Carica papaya), the Potency was 3.55 µM (active).
Take `CC(C)NC[C@H](O)COc1ccc(CC(N)=O)cc1`: the Potency result (in experiment [1]; in experiment [3]; in [4]; in experiment [7]; in experiment [6]; in the experiment with Papain (Carica papaya)) was “inactive” throughout. The outcome in [2] was inactive.
For the molecule `C=C(C)C1CC=C(C(=O)O)CC1` (stereo not given), the Potency entry (in experiment [1]; in experiment [3]; in experiment [7]; in experiment [6]; in the experiment with Papain (Carica papaya)) was “inactive” throughout. In experiment [2], the call was inactive.
`CC[n+]1c(/C=C/C=C2/N(C)c3ccccc3C2(C)C)sc2ccccc21`: the Potency in experiment [1] is 5.01 µM (active). Besides, the call in [2] was inactive. The Potency entry (in [5]; in experiment [7]; with Papain (Carica papaya)) was “inactive” in each case.
Turning to `C#CCn1c(=O)c2c(ncn2C)n(C)c1=O`, the Potency entry (in [1]; in experiment [3]; in experiment [4]; in [7]; in experiment [6]; in the experiment with Papain (Carica papaya)) was “inactive” each time. In experiment [2], the molecule was called inactive.
For the molecule `CN1CC(O)C(O)C(O)C1CO` (stereo not given), the Potency entry (in experiment [1]; in experiment [3]; in experiment [4]; in experiment [7]; in experiment [6]; in the experiment with Papain (Carica papaya)) was “inactive” each time. The result in experiment [2] was inactive.
With `CCC1(O)CC2CN(CCc3c([nH]c4ccccc34)[C@@](C(=O)OC)(c3cc4c(cc3OC)N(C=O)C3[C@]45CCN4CC=C[C@@](CC)([C@@H](OC(C)=O)[C@]3(O)C(=O)OC)[C@H]45)C2)C1` (stereo not given in full), in experiment [2], the call was inactive. In addition, the Potency result (in [5]; in experiment [3]; in [4]; in experiment [6]; with Papain (Carica papaya)) was “inactive” in each case.
`O=C(O)CCC/C=C\C[C@@H]1[C@@H](/C=C/[C@H](O)C2Cc3ccccc3C2)[C@@H](F)C[C@@H]1O`: the call in experiment [2] was inactive. The Potency entry (in [5]; in experiment [3]; in experiment [4]; in experiment [7]; with Papain (Carica papaya)) was “inactive” each time.
For `Cn1c(=O)c2[nH]c(-c3ccc(S(=O)(=O)O)cc3)nc2n(C)c1=O`, the outcome in experiment [2] was inactive. In addition, the Potency result in experiment [5], in experiment [3], in experiment [4] and in experiment [6] was “inactive” each time. The Potency with Papain (Carica papaya) is 25.1 µM (active).
`NCCNS(=O)(=O)c1cccc2c(Cl)cccc12`: in experiment [2], the molecule was called inactive. The Potency entry (in experiment [5]; in experiment [3]; in experiment [4]; in [7]; in [6]; with Papain (Carica papaya)) was “inactive” throughout.
On to `NC(=O)CC[C@H](N)C(=O)O`, for which, in [2], the result was inactive. Moreover, the Potency entry (in experiment [5]; in experiment [3]; in experiment [4]; in experiment [7]; in the experiment with Papain (Carica papaya)) was “inactive” each time.
With `CNCCNS(=O)(=O)c1cccc2cnccc12`, in experiment [2], the molecule was classed as inactive. The Potency entry (in experiment [5]; in [3]; in [4]; in experiment [7]; in experiment [6]; with Papain (Carica papaya)) was “inactive” each time.
For `Cc1cc(Cn2cnc3c2C[C@@H](C(=O)O)N(C(=O)C(c2ccccc2)c2ccccc2)C3)ccc1N`, the outcome in experiment [2] was inactive. The Potency result (in [5]; in [3]; in [4]; in [6]; in the experiment with Papain (Carica papaya)) was “inactive” each time.
In the case of `NC(N)=[N+]1CCc2ccccc2C1`, the result in [2] was inactive. The Potency entry (in experiment [5]; in experiment [3]; in experiment [4]; in experiment [7]; in [6]; with Papain (Carica papaya)) was “inactive” each time.
`N=C(N)SCCN`: in experiment [2], the molecule was called inactive. Besides, the Potency entry (in [5]; in [3]; in experiment [4]; in experiment [7]; in experiment [6]; with Papain (Carica papaya)) was “inactive” in each case.
In the case of `NC1(C(=O)O)CC1`, the result in experiment [2] was inactive. Further, the Potency result (in [5]; in [3]; in [4]; in [7]; with Papain (Carica papaya)) was “inactive” throughout.
With `CC(=O)/C(C)=N/O`, the call in experiment [2] was inactive. Besides, the Potency entry in experiment [5], in experiment [3], in experiment [4], in experiment [7] and in experiment [6] was “inactive” each time. Also, the Potency with Papain (Carica papaya) was 2 µM (active).
Take `CCc1ccc2c(-c3cccc(Cl)c3)nc(=O)n(CC)c2n1`: the outcome in experiment [2] was inactive. The Potency result (in [5]; in [3]; in [4]; in experiment [7]; with Papain (Carica papaya)) was “inactive” each time.
For the molecule `CCCCCC[C@@H]([C@@H](C)O)n1cnc2c(N)ncnc21`, the result in [2] was inactive. The Potency entry (in experiment [5]; in experiment [3]; in experiment [4]; in [7]; in [6]; with Papain (Carica papaya)) was “inactive” throughout.
For `CCn1c(=O)[nH]c2cc(Cl)c(Cl)cc21`, the molecule was classed as inactive in experiment [2]. The Potency entry (in [5]; in [3]; in experiment [4]; in experiment [7]; in experiment [6]; with Papain (Carica papaya)) was “inactive” in each case.
Consider `OC[C@H]1O[C@@H](n2cnc3cncnc32)[C@H](O)[C@@H]1O`, for which the result in [2] was inactive. Also, the Potency entry (in experiment [5]; in experiment [3]; in experiment [4]; in experiment [7]; in experiment [6]; with Papain (Carica papaya)) was “inactive” in each case.
